Drawing on PubChem BioAssay (EPA / NIEHS), this text covers outcome for 14 compounds.

Calls of active or inactive are those of the source. Rule for the calls: active = hit-call score of the fitted dose curve at least 0.9, where 1 is the maximum; inactive = score below 0.9.

This assay is described as follows: CCTE_Padilla_ZF_Score.Blood_pooling: CCTE's 144 Hour Post-fertilization zebrafish Assay Score for Blood Pooling, Padilla Lab (AID 2284415). Here is the method: CCTE_Padilla_ZF_Phenotype_Score is a whole embryo, multiplexed assay using zebrafish ova exposed for 144 hours post fertilization on a 96-well plate.CCTE_Padilla_ZF_Score.Blood_pooling is one of one assay component(s) measured or calculated from the CCTE_Padilla_ZF_Phenotype_Score assay. It is designed to make measurements of zebrafish development as detected with brightfield microscopy of developing zebrafish embryos.Data from the assay component CCTE_Padilla_ZF_Score.Blood_pooling was analyzed into 1 assay endpoints. This assay endpoint, CCTE_Padilla_ZF_Score.Blood_pooling, was analyzed in the positive analysis fitting direction relative to DMSO as the negative control and baseline of activity. Using a type of viability reporter, gain-of-signal activity can be used to understand changes in developmentals as they relate to the whole embryo. To generalize the intended target to other relatable targets, this assay endpoint is annotated to the zebrafish development intended target family, where the subfamily is swim bladder morphogenesis.
Zebrafish husbandry: Wild type adult zebrafish (Danio rerio; undefined outbred stock obtained from Aquatic Research Organisms, Hampton, NH, 03842) were housed in an AAALAC-approved animal facility at 28C with a 14:10 h light: dark cycle (lights on at 08:30 h). Adult fish (2-3 females per male; density = 15-20 adults per tank) were kept in one of several 9-liter (L) flow-through colony tanks (Aquaneering Inc., San Diego, CA). All adults in a colony tank were placed in a 2 L (static) breeding tank (Aquatic Habitats, Apopka, FL) one hour prior to light onset. Typically, adults from two to three colony tanks were mated on the same day. Two hours after light onset the adults were returned to the colony tank. All embryos were gathered from each breeder tank, pooled, and placed in a 28C water bath for 2 h, followed by two washes with 0.06% bleach (v/v) in 10% Hanks' Balanced Salt Solution (13.7 mM NaCl 0.54 mM KCl, 25 uM Na2HPO4, 130 uM CaCl2 100 um MgSO4 and 420 um NaHCO3,), hereafter referred to as Hanks' solution, for 5 min in order to remove any residual bacteria or fungi. Immediately following washing, the embryos were examined, and healthy embryos were separated from dead or unfertilized eggs and moved into fresh Hanks'. Chemical exposures: Zebrafish embryos were exposed in 96-well plates. Between 6- and 8-hours post fertilization (hpf), healthy embryos (with chorions) were transferred, one embryo per well, into 96 well (0.5 mL) microtiter plates (Cell Culture-Treated, Flat-Bottom Microplate 96 well [Corning Costar, Kennebunk, ME; Cat 09-761-145]) filled with 200 uL of Hanks' solution. A random number generator was used to assign the order in which the rows of embryos were plated in 96 well plates each week. After plating, the embryos were dosed with 0.8 uL of the chemical dosing solution then immediately sealed with AlumaSeal II (Excel Scientific Inc, Victorville, CA) to prevent volatilization of the chemicals, and then placed in a leakproof secondary container. These containers were placed in an incubator maintained on a 14:10 h light: dark cycle at 26C for rearing. On 5 dpf, live larvae were gently moved out of the plate with test chemicals and into a new 96 well mesh plate (Millipore Corp., Bedford, MA) with just the Hanks' solution. Once within the mesh well plate, the animals were rinsed with 400 uL of fresh Hanks' three times, and then the plates were covered with a non-adhesive material (Microseal A, BioRad, Hercules, CA), plate lid added, and then plate sides wrapped in Parafilm (PM992, Bermis Company, Neenah, WI), and returned to the incubator. […]
As to `O=C(O)C(F)(F)OC(F)(F)C(F)(F)OC(F)(F)F`, the compound was called inactive.
As to `CC(O)C(F)(F)C(F)(F)F` (centres undefined), the compound was called inactive.
In the case of `OCC(F)(F)OC(F)(F)C(F)(F)OC(F)(F)C(F)(F)OC(F)(F)F` it was “inactive”; in that of `COC(=O)C(F)(F)C(F)(F)OC(F)(C(F)(F)F)C(F)(F)OC(F)=C(F)F` (centres undefined), “inactive”.
For `NC(=O)C(F)(F)C(F)(F)F` the value was “inactive”; for `O=C(O)C(F)(OC(F)(F)C(F)(F)C(F)(F)F)C(F)(F)F` (centres undefined), “inactive”; for `OCC(F)(F)OC(F)(F)C(F)(F)OC(F)(F)CO`, “inactive”.
In the case of `C=CC(=O)OCC(F)(F)C(F)F` it was “inactive”; in that of `FC(F)(F)C(F)(C(F)(F)F)C(F)(F)C(F)(F)CC1CO1` (centres undefined), “inactive”; in that of `O=C(O)C(F)(F)OC(F)(F)C(F)(F)OC(F)(F)C(=O)O`, “inactive”.
Take `O=C(O)C(F)(F)C(F)(F)C(=O)O`: the result was inactive.
Take `OCC(F)(F)OC(F)(F)C(F)(F)OC(F)(F)C(F)(F)OC(F)(F)CO`: the compound was classed as inactive.
In the case of `O=S(=O)(F)C(F)(F)C(F)(F)C(F)(F)C(F)(F)C(F)(F)C(F)(F)C(F)(F)C(F)(F)F` it was “inactive”.
For `O=C(O)C=CC(F)(C(F)(F)F)C(F)(F)F` the value was “inactive”.
